Our source for the growth inhibition values is PubChem BioAssay (NCI).

This is part of a sample that, as a whole, favours compounds with a hit. Of some 79,000 tested, about 15% had one in any assay. A number with no mark means an inactive call. Active and inactive are the calls of the source. Cut-off read from the data, not from the text of the source: active = growth inhibition above about 70%; inactive = the rest.

The first assay in a line: NCI Yeast Anticancer Drug Screen. Data for the mlh1 rad18 strain (AID 175). To be noted: S. cerevisiae mlh1 rad18 strain growth inhibition; at 50.0 µM; hits give high values. The method in brief:
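Test agents were incubated with a yeast strain of defined genotype (DNA damage repair defect). Inhibition of growth was derived by comparison with vehicle-exposed cultures.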
Regarding `C/C(=N\O)C1CC2C=C(C#N)C1N(Cc1ccccc1)C2` (stereo not drawn), the growth inhibition is 9%.

`O=[N+]([O-])C(=C(Sc1ccccc1)Sc1ccccc1)C(Cl)=C(Cl)Cl`: the growth inhibition was 59.5%.

As for `CCCCCCCCCC/C=C\C(=O)O`, the growth inhibition is 73.8% (active).

As to `COc1ccc(N=C2C(=O)Nc3ccc(Br)cc32)cc1`, the growth inhibition was 27%.

Take `COc1ccccc1C(=O)OCC1CCCN2CCCCC12` (stereo not drawn): the growth inhibition is 90.3% (active).

`CC(C)(Br)C(=O)/C=C/c1ccc(Cl)c(Cl)c1`: the growth inhibition was 82.8% (active).

As for `Nc1ccccc1CC(O)C(=O)O` (stereo not drawn), the growth inhibition was 92.7% (active).

For `CC(=O)N/N=C/C(C)(C)C(C)(C)/C=N/NC(C)=O`, the growth inhibition was 59.4%.

Regarding `CN(C)c1nc2sc3c(c2c(=O)o1)CCCC3`, the growth inhibition is 50.6%.

As to `CC(C)OC(=O)Oc1ccccc1OC(=O)OC(C)C`, the growth inhibition is -9.1%.

With `Cc1ccc(N)c(S)c1`, the growth inhibition is 92.2% (active).

`O=C(O)c1ccccc1NC(=S)c1ccccc1`: the growth inhibition is 1.6%.

In the case of `COC(=O)c1ccc(NCC2=CC(=O)C=CC2=O)cc1O`, the growth inhibition was 92.2% (active).

For the compound `NC(N)=N/N=C\c1c2ccccc2cc2ccccc12`, the growth inhibition was 72.7% (active).

In the case of `COC(=O)CSSCc1ccc([N+](=O)[O-])cc1`, the growth inhibition is 94.4% (active).

Take `CCS(=O)(=O)c1ccc(/C=C/C=N/NC(=S)NCC(C)C)cc1`: the growth inhibition is 4%.

With `N#CC(C(=O)Nc1ccccc1)C1=C(Cl)C(=O)c2ccccc2C1=O` (stereo not drawn), the growth inhibition is 91% (active).

`C[C@H](CCC(=O)NN)[C@H]1CC[C@H]2[C@@H]3CC[C@@H]4C[C@H](O)CC[C@]4(C)[C@H]3CC[C@]12C`: the growth inhibition was 92.2% (active).

Regarding `CC[n+]1ccc2c(C)c3[nH]c4ccc(O)cc4c3c(C)c2c1`, the growth inhibition is 65%.

A further assay can be described thus: NCI Yeast Anticancer Drug Screen. Data for the rad18 strain (AID 177). The note with it: S. cerevisiae rad18 mutant growth inhibition; at 1.2 µM; hits give high values. The method in brief:
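A genetically defined yeast mutant impaired in DNA damage repair was treated with test compounds, then its growth was measured against cultures receiving vehicle alone.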
With `CCCc1cc(C(=O)OCC)cc(CCC)c1O`, the growth inhibition was -6%.

In the case of `CC(C)[N+]([O-])(CCCNc1c2ccccc2nc2cccc([N+](=O)[O-])c12)C(C)C`, the growth inhibition is 96% (active).

With `COc1cc2c3c(cccc3c1)C(=O)N(CCN(C)C)C2=O`, the growth inhibition is -34%.

Consider `NC(=O)NN=C(CS)CS`, for which the growth inhibition was -1%.

Consider `Cc1ccc(NC(=O)/C(Cl)=C(\Cl)C(=O)O)cc1C`, for which the growth inhibition was 0%.

`CCN(CC)CC[n+]1ccc2c(C)c3[nH]c4ccc(O)cc4c3c(C)c2c1`: the growth inhibition is -2%.

With `CC(CC(C)(C)[N+](C)(C)C)[N+](C)(C)C` (stereo not drawn), the growth inhibition was 11%.

As for `COc1ccc(OC)c2cc3ccccc3cc12`, the growth inhibition was 5%.

Regarding `Nc1ncncc1C(C1=C(O)COC1=O)C1=C(O)COC1=O`, the growth inhibition is 1%.

Take `CSC1=NNC(SC)=NN1`: the growth inhibition was 4%.

With `Cc1c(Cl)ccc2c1S(=O)(=O)c1cccc(Cl)c1-2`, the growth inhibition was -18%.

As to `[O-][n+]1c2ccc(O)cc2nc2ccc(Cl)cc21`, the growth inhibition was 7%.

In the case of `COc1ccc2ccc3ccccc3c2c1C=O`, the growth inhibition was -2%.

Regarding `Nc1ccc2c(c1)C(=O)c1cccc(N)c1C2=O`, the growth inhibition is 5%.

`O=C(c1ccc(Cl)cc1Cl)C(Cl)Cl`: the growth inhibition was -30%.

In the case of `COc1cc(C(=O)/C=C/c2ccccc2O)ccc1O`, the growth inhibition is 1%.

As to `O=Cc1cccc2ccc3ccccc3c12`, the growth inhibition is -6%.

For the compound `O=C(Nc1ccc(Cl)cc1)OCC#CCCl`, the growth inhibition was -5%.

As for `Cn1ccnc1Oc1ccc(Cl)cc1`, the growth inhibition is -7%.

Regarding `c1ccc2c(c1)C(=NCCCN1CCCCCC1)c1cccn1-2`, the growth inhibition is -1%.

With `C/C(=N\O)C1CC2C=C(C#N)C1N(Cc1ccccc1)C2` (stereo not drawn), the growth inhibition is 5%.

As to `O=[N+]([O-])C(=C(Sc1ccccc1)Sc1ccccc1)C(Cl)=C(Cl)Cl`, the growth inhibition was 15%.

`CCCCCCCCCC/C=C\C(=O)O`: the growth inhibition is 0%.

In the case of `COc1ccc(N=C2C(=O)Nc3ccc(Br)cc32)cc1`, the growth inhibition is -25%.

On to `COc1ccccc1C(=O)OCC1CCCN2CCCCC12` (stereo not drawn), for which the growth inhibition is -5%.

As for `CC(C)(Br)C(=O)/C=C/c1ccc(Cl)c(Cl)c1`, the growth inhibition is 3%.

For the compound `Nc1ccccc1CC(O)C(=O)O` (stereo not drawn), the growth inhibition is 1%.

Regarding `CC(=O)N/N=C/C(C)(C)C(C)(C)/C=N/NC(C)=O`, the growth inhibition is -10%.

On to `CN(C)c1nc2sc3c(c2c(=O)o1)CCCC3`, for which the growth inhibition is 0%.

In the case of `CC(C)OC(=O)Oc1ccccc1OC(=O)OC(C)C`, the growth inhibition was -3%.

For the compound `Cc1ccc(N)c(S)c1`, the growth inhibition is -48%.

Take `O=C(O)c1ccccc1NC(=S)c1ccccc1`: the growth inhibition is -16%.

With `COC(=O)c1ccc(NCC2=CC(=O)C=CC2=O)cc1O`, the growth inhibition was 18%.

As for `NC(N)=N/N=C\c1c2ccccc2cc2ccccc12`, the growth inhibition was -74%.
